The sample as a whole holds a higher share of hits than the screen did.
Methyltransferases = Primary Screen for Target Class Profiling of Small Molecule Inhibitors of Methyltransferases; purified enzyme, MTase-Glo SAH luminescence; hits give low values; calls only at 40 µM; hit rate 3.9% among 25,000; AID 1745853, 2022; call rule not given here
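Each enzyme was reacted with SAM and its substrate, with compounds tested once at 40 uM; SAH formed was read by MTase-Glo luminescence.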
Starred values were filed as active, the others as inactive; i = inactive; + = active, no number; ! = a repeat was not active. On the % scale 0 is the no-effect control and ±100 the full control effect.

SMILES | Methyltransferases
O=C(Nc1ccc(OC(F)(F)F)cc1)c1sccc1NCc1ccnc2ccccc12 | i
CC1(C(=O)NC2CCCC2)Cn2c(ccc2-c2ccco2)C(=O)N1CCN1CCCC1 (configuration not stated) | i
CNC(=O)c1ccc2c(C(=Nc3cccc(CN(C)C)c3)c3ccccc3)c(O)[nH]c2c1 | +
CC1CCC2(C)C(CC(O)C(O)C23CO3)C1(C)CCC1=CC(=O)OC1O (configuration not stated) | i
COc1cc(C2Oc3c(OC)cc(/C=C/C(=O)OC[C@H]4O[C@@H](OC(C)(C)C(=O)O)[C@H](O)[C@@H](O)[C@@H]4O)cc3C2CO)ccc1O (some centres not stated) | +
CCN(CC)c1nc2c(-c3ccc(C)cc3)nnn2c2ccccc12 | i
CC(C)CCNC(=O)N1CCn2cccc2C1C (configuration not stated) | i
N=C(N)c1ccc(OCCCCCOc2ccc(C(=N)N)cc2)cc1 (tested in a mixture with another compound) | +
COCCCN1C(=O)c2cc3c(OC)ccc(OC)c3n2CC1(C)C(=O)NC1CCCCC1 (configuration not stated) | +
COc1ccc(-c2cc3n(n2)CC(C)(C(=O)NC2CCCCCC2)N(Cc2ccccc2)C3=O)cc1 (configuration not stated) | i
CNC(=O)[C@@H]1C[C@H](n2cc(CNS(=O)(=O)c3cc(C)ccc3F)nn2)CN1 | i
COc1ccc(NC(=O)CN(C)S(=O)(=O)c2ccc3[nH]c4c(c3c2)CCCC4)cc1 | i
CC1(C(=O)NC2CCCCCC2)Cn2c(ccc2-c2ccco2)C(=O)N1Cc1ccc(F)cc1 (configuration not stated) | i
COC(=O)C1=CO[C@@H](O[C@@H]2O[C@H](CO)[C@@H](O)[C@H](O)[C@H]2O)[C@@H]2C(CO)=CC[C@H]12 | i
NC(=O)C1CCN(c2nc3c(-c4cccc(F)c4)nnn3c3ccc(Cl)cc23)CC1 | i
CC1CCN(S(=O)(=O)c2ccc3c(ccn3CCC(=O)NCCc3cccs3)c2)CC1 | i
Cc1ccccc1CN1C(=O)c2cc3sccc3n2CC1(C)C(=O)NC1CCCCCCC1 (configuration not stated) | i
CC(C)CCNC(=O)CCc1nnc2n(CCC(C)C)c(=O)c3ccccc3n12 | i
CCc1ccc(NC(=O)c2cc3n(n2)CC(C)(C(=O)NC2CCCCCC2)N(C)C3=O)cc1 (configuration not stated) | i
C[C@@H]1C(=O)O[C@H]2[C@H]1CC[C@@]1(C)C(=O)C=C[C@@](C)(O)[C@H]21 | i
Cc1cc2c(cc1NS(=O)(=O)c1ccc3c(c1)n(C)c(=O)n3C)n(C)c(=O)n2C | i
CCCSCCCN1C(=O)c2cc3ccccc3n2CC1(C)C(=O)NC1CCCCCC1 (configuration not stated) | i
Cc1ccc(-c2cc3n(n2)CCCN(C(=O)c2cc(CN4CCOCC4)on2)C3)o1 | i
CCCn1c(=O)c2cc(F)ccc2n2c(SCc3ccccc3)nnc12 | i
CC(C)(O)C(=O)N1CCN(c2ccc(C(F)(F)F)c(C3=C(c4c[nH]c5ccccc45)C(=O)NC3=O)c2)CC1 | +
SMILES | Methyltransferases
CN(C)CC[C@H](CSc1ccccc1)Nc1ccc(S(=O)(=O)NC(=O)c2ccc(N3CCN(Cc4ccccc4-c4ccc(Cl)cc4)CC3)cc2)cc1[N+](=O)[O-] | +
CC(=O)Nc1cccc(-c2n[nH]c3c2CC(=O)N(CCOc2ccccc2)C3)c1 | i
CC1CCC(NC(=O)C2(C)Cn3c(cc4sccc43)C(=O)N2Cc2ccc(F)cc2)CC1 (configuration not stated) | i
CN(C)c1ccc(Nc2c3ccc(NC(=O)CCN4CCCC4)cc3nc3cc(NC(=O)CCN4CCCC4)ccc23)cc1 | +
C=C[C@H]1[C@H](O[C@@H]2O[C@H](CO)[C@@H](O)[C@H](O)[C@H]2O)OC=C2C(=O)OCC[C@]21O | i
COCCCNC(=O)C1(C)Cn2nc(-c3ccccc3)cc2C(=O)N1c1cc(C)cc(C)c1 (configuration not stated) | i
CCOc1ccccc1Nc1nc2c(S(=O)(=O)c3ccccc3)nnn2c2ccccc12 | i
COc1cc(C(C)=O)ccc1O[C@@H]1O[C@H](CO)[C@@H](O)[C@H](O)[C@H]1O | i
CC(C)OCCCNC(=O)CCc1nnc2n(Cc3ccccc3Cl)c(=O)c3ccccc3n12 | i
COc1ccc(C(O)C(C)OC2OC(CO)C(O)C(O)C2O)cc1 (configuration not stated) | i
Cc1cc2nn(CC(=O)Nc3cccc(Cl)c3)c(=O)n2c(Nc2ccc(F)cc2)n1 | i
CCCn1c(=O)c2ccc(C(=O)NC(C)C)cc2n2c(=O)n(Cc3ccccc3F)nc12 | i
CNC(=O)c1cc(Oc2ccc3nc(N[C@@H]4CCCC[C@H]4O)sc3c2)ccn1 | i
CN(C)C/C=C(/c1ccc(Br)cc1)c1cccnc1 | +
CNC(=O)[C@@H]1CN(C(=O)c2cc3cc(OC)ccc3[nH]2)C[C@H]1COC | i
COC[C@@H]1OCCN(S(=O)(=O)c2cc(OC)ccc2OC)[C@H]1c1ccccc1 | i
COc1ccc(OC)c2c1cc1n2CC(C)(C(=O)NC2CCCCC2)N(Cc2cccnc2)C1=O (configuration not stated) | +
